Substitutions are numbered along the chain they refer to. In all, about 5,800 sequences were measured (“enrichment r”: median about 0.68, highest 2% from about 11 on). Only a selection was taken, and the highest values are over-represented in it overall.
T1: UNK ZnF1-6 (called full-length) (human, UniProt Q9C0B0 30-357)
T1 sequence: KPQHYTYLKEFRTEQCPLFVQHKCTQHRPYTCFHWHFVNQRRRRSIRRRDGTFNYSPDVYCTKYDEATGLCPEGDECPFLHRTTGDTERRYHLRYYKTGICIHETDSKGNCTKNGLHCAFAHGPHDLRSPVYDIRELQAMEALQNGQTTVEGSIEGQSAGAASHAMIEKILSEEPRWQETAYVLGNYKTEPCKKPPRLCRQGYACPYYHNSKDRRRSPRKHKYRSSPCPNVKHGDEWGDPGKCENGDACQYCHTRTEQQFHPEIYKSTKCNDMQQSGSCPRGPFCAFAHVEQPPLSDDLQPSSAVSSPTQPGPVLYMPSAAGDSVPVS

B1: ENSG00000168615:stop:overlap|stop_codon|ENSG00000168615|stop_codon|NA|stop_codon (ssRNA)
RNA: GGGAGUUCUACAGUCCGACGAUCCUGGCCAGAAUACCCAAAAUAAUUGGCAGAUGUCAAAUUUGGCUUUCUGUGUUUAUUACUAGAGCAUAAACAUUUCUAGUUUUGUUUGAGUGUUUUACAGUCCUUUUUGGCAGUUAGGUACAACAGAGGAUUGAGCAUCA
B2: chr2:96185838:96185916:-|3pUTR|ENSG00000084090|msi1_unk|FALSE|overlapping (ssRNA)
RNA: GGGAGUUCUACAGUCCGACGAUCUGGGAGACUAAUCCUUUUAGAUAGUAGCUUUUUGAUGCUCAAAACAUCACAUUUAAAUUUAGUUUAAAAAUUUUUUAACUUUUGUGUCAAAUAGGAGUUGAGGAAUUGAGCAGGAUUCUACAACAGAGGAUUGAGCAUCA
B3: chr16:2708819:2708933:+|3pUTR|ENSG00000167977|unk|FALSE|unique (ssRNA)
RNA: GGGAGUUCUACAGUCCGACGAUCCUCUCUGGGGAGCUGCUGGCCGCUUAGCGUUGUUUGAUUUUUGACCUUGACAUAGUAGAUAGGCUUGUGGUUUUUUUAAUUUAAAGAUAUUAAGACUUAAUUCACUAAAAUUUAUUCUAACAACAGAGGAUUGAGCAUCA
B4: chr5:6669452:6669553:+|3pUTR|ENSG00000145545|unk|FALSE|unique (ssRNA)
RNA: GGGAGUUCUACAGUCCGACGAUCCAUCUCAUCUGGAGUUUUUAAAUGCCAUUUGUUUCAGUUGUCUUUAACAACAUAAUAAAUAGACUUUGCCAUUUAACAAGGUAGCUCAAAUUCUUUUACUAAUUGUUACAUCGAAACAUUCAACAGAGGAUUGAGCAUCA
B5: chr2:216672738:216672882:-|3pUTR|ENSG00000115461|msi1|FALSE|unique (ssRNA)
RNA: GGGAGUUCUACAGUCCGACGAUCUUCUCUUAGGCUUUUGUUUCUAUUUCAAACAUACUUUCUUGGUUUUCUAAUGGAGUAUAUAGUUUAGUCAUUUCACAGACUCUGGCCUCCUCUCCUGAAAUCCUUUUGGAUGGGGAAAGGCAACAGAGGAUUGAGCAUCA
B6: chr16:2708819:2708933:+|3pUTR|ENSG00000167977|unk|total|mutant (ssRNA)
RNA: B3 RNA with U48C, A49C, U76C, A77C, U79C, A80C, U83C, A84C

target: T1, UNK ZnF1-6 (called full-length); experiment: nsRBNS (natural sequence RNA bind-n-seq); RBNS binding buffer (assumed for nsRBNS): 25 mM Tris pH 7.5, 150 mM KCl, 3 mM MgCl2, 0.01% Triton X-100, 500 ug/ml BSA, 20 U/ml SUPERase-In, 4 C; UNK is unkempt and MSI1 is Musashi-1; names of the RNAs are library labels; protein concentration not given here; high values mean tight binding

First: B1
Second: B2
The binding signal of the first is lower: 0.532 enrichment R for the first, 27.5 enrichment R for the second.

Going from B3 to B4, the binding signal falls from 14.8 enrichment R to 0.535 enrichment R.

First: B5
Second: B6
The binding signal of the first is higher: 5.21 enrichment R for the first, 2.05 enrichment R for the second.
